# Laboratory results: publication PMC7819943, “Rice protein-binding microarrays: a tool to detect cis-acting elements near promoter regions in rice”
# In all, about 35,000 sequences were measured (“fluorescence intensity (a.u.)”: median about 10,000, highest 2% from about 52,000 on). The sample as a whole holds a higher share of the highest values than the screen did.
# Target: T1, OsWOX13 (Oryza sativa, UniProt Q5QMM3 1-267)
# T1 sequence: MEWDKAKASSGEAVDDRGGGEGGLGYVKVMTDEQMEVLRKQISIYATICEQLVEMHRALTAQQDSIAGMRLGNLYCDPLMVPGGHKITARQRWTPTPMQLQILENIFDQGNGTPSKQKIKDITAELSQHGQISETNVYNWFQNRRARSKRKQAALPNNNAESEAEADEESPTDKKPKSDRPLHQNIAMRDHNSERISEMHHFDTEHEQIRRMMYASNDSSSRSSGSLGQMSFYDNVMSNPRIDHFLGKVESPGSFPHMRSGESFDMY
# Experiment: protein-binding microarray (RPBM); PBS, 2% BSA, 51.3 ng/ul salmon testes DNA, 50 uM zinc acetate, 200 nM TF, 25 C, 1 h; high values mean tight binding
# Details: protein: recombinant; tags: N-terminal polyhistidine and DsRed monomer fusion (pET32a); label: CyDye5-dUTP incorporated in the synthesized complementary strand; 3' TTTTT single-stranded linker to array surface; dsDNA, one strand shown
# How it was run: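 Using Ni–NTA, transcription factors fused N-terminally to polyhistidine and DsRed were purified after expression in E. coli BL21-CodonPlus. These were incubated at 200 nM with a blocked, double-stranded custom Agilent array for 1 h at 25 °C in a buffer containing 50 µM zinc acetate, and the array was washed. The binding signal is per-feature fluorescence intensity (arbitrary units) on an Axon 4000B scanner.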
row,Sequence,binding signal
1,ATCGGAGACTGACTGAGTGAAGGTTGGTTGGTTCACACTTCGGAGTCACCTAGTGCAG,4540 fluorescence intensity (a.u.)
2,TAGTGATTTTGTGAAATCTCAAAATATATTGATCCAGCTTCGGAGTCACCTAGTGCAG,5030 fluorescence intensity (a.u.)
3,TTGGACACTAATTATAAATATTAAATATAGACTATTAATACGGAGTCACCTAGTGCAG,4640 fluorescence intensity (a.u.)
4,TACCTTAATTTATTGATTGCACTCTTGTTCTCACACGGTTCGGAGTCACCTAGTGCAG,53200 fluorescence intensity (a.u.)
5,AATATTATTTATATGTAATTACATAAGTAATATGTAATTTCGGAGTCACCTAGTGCAG,9490 fluorescence intensity (a.u.)
6,CGTGTGCAGTGCAGTGATGATTGAGAAAGGCCATGCCATACGGAGTCACCTAGTGCAG,3900 fluorescence intensity (a.u.)
7,CTTATTCACTTGTGATTGTGATGATTAGCGAACAGAGTTGCGGAGTCACCTAGTGCAG,18700 fluorescence intensity (a.u.)
8,TGGAATGATGGATAAAGTCCAAGTTTGACCTGAGTCAAAGCGGAGTCACCTAGTGCAG,6270 fluorescence intensity (a.u.)
9,TGGAGTGGTGATTTGCTCTCTCTTGAGTGTTGATTAGTGGCGGAGTCACCTAGTGCAG,9250 fluorescence intensity (a.u.)
10,TCAGCTTATTGACTTATATGATTTATAAGCCAATGGATTTCGGAGTCACCTAGTGCAG,11100 fluorescence intensity (a.u.)
11,TTCACTAATCAATCAACTTAATTTGCTCTGTCAATGTGCACGGAGTCACCTAGTGCAG,61700 fluorescence intensity (a.u.)
12,TATCAAATTTATCCATTTGTTAATGTTGTAATAATTAAAACGGAGTCACCTAGTGCAG,6890 fluorescence intensity (a.u.)
13,GGCAATCAATCAACCAATCACCAGCTTACAATTCGGCCACCGGAGTCACCTAGTGCAG,59300 fluorescence intensity (a.u.)
14,CCTTAATTACATTGTATATAGTGATGTATGATTTATTTTACGGAGTCACCTAGTGCAG,14700 fluorescence intensity (a.u.)
15,TTTTGATTGGCCGAGGAGAAGGCGAAACAGACTGCCACTGCGGAGTCACCTAGTGCAG,53800 fluorescence intensity (a.u.)
16,TAATAATTTGGGGAGCTTAATTGCTATCCAGTGATATATACGGAGTCACCTAGTGCAG,11100 fluorescence intensity (a.u.)
17,GATAATTCTTATGTTACTGACTAATATGATAGTACTGAGTCGGAGTCACCTAGTGCAG,5770 fluorescence intensity (a.u.)
18,AATAACTAATTGTACATATTACGACTAATTTGCGAGATGACGGAGTCACCTAGTGCAG,35000 fluorescence intensity (a.u.)
19,GCTTAATTGATTAATTTGCTGGACGAGGAATCTTCTATGTCGGAGTCACCTAGTGCAG,64600 fluorescence intensity (a.u.)
20,TAGAATTACTTACTAAATTGCTTGTTATATTGAAGATATTCGGAGTCACCTAGTGCAG,5790 fluorescence intensity (a.u.)
21,CAAATAATTATTATACTTTGTCATGTCATATAAACTATATCGGAGTCACCTAGTGCAG,17900 fluorescence intensity (a.u.)
22,TATGATATGTCAAATCCTATAATTTCTTCGTCCCAAAATGCGGAGTCACCTAGTGCAG,3440 fluorescence intensity (a.u.)
23,TGAGAGTGGCATTTAATTGAATCCTATTATGATGGTGGCACGGAGTCACCTAGTGCAG,16100 fluorescence intensity (a.u.)
24,GAGTAATATTCAACATTTTGATTAGAGGTTAACCGGTGTACGGAGTCACCTAGTGCAG,5370 fluorescence intensity (a.u.)
25,TTTTGATTGAAGACACACCTATTGTCGCGAATACTGCTAACGGAGTCACCTAGTGCAG,40500 fluorescence intensity (a.u.)
26,ATCTGATTCGTGATTAATTAGTAATTAATTAATCTTTACTCGGAGTCACCTAGTGCAG,61000 fluorescence intensity (a.u.)
27,AGTAATTTTGGTACAATTAATAAATAAATCTGATACCTCACGGAGTCACCTAGTGCAG,21200 fluorescence intensity (a.u.)
